“And” between values parts separate entries of the source, which are not always exact repeats. Identical values can stand only once. Among all 77,000 compounds or so, about 4,600 (6%) were called active. Not shown: some 1% with an inconclusive outcome.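 The calls were made as follows: active = mean inhibition above about 93%, with at least 55% of replicates each passing it (limit read from the data, passing the limit was not always enough); inconclusive = only one of those two conditions holds; inactive = neither condition holds.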 Only a selection was taken, and actives are over-represented in it overall.
Experiment: growth inhibition of T. cruzi in host fibroblasts – cell-based, beta-gal Tulahuen parasites, NIH3T3 host, luminescence, primary screen (AID 624255)
Conditions: T. cruzi beta-gal in NIH3T3, GalScreen luminescence, 90 h; at 8.34 µM; active compounds read high

| SMILES | inhibition |
| --- | --- |
| Cc1ccc(S(=O)(=O)N(C)C[C@@H]2OCCCC[C@H](C)Oc3ccc(NS(=O)(=O)c4cn(C)cn4)cc3C(=O)N([C@H](C)CO)C[C@@H]2C)cc1 | 39.1% (inactive) |
| COCC#Cc1ccc([C@@H]2[C@@H](CO)N3CCCCN(C(=O)COC)C[C@@H]23)cc1 | 12.3% (inactive) |
| C[C@@H]1CCCCO[C@H](CN(C)C(=O)Cc2ccccc2)[C@@H](C)CN([C@@H](C)CO)C(=O)c2cc(NC(=O)c3ccccc3)ccc2O1 | 46.7% (inactive) |
| C[C@@H]1CN([C@H](C)CO)S(=O)(=O)c2ccc(C#CC3CCCC3)cc2O[C@@H]1CN(C)Cc1cccnc1 | 118% (active) |
| Cc1ccccc1-c1ccc2c(c1)O[C@H](CN(C)C)[C@H](C)CN([C@@H](C)CO)S2(=O)=O | 15.2% (inactive) |
| C[C@H](CO)N1C[C@H](C)[C@@H](CN(C)S(=O)(=O)c2ccccc2)Oc2ncc(C#Cc3ccccc3F)cc2C1=O | 120% (active) |
| CC(=O)N1[C@H](CO)[C@@H](c2ccc(-c3ccccc3)cc2)[C@H]1CNC(=O)C1CC1 | -18% (inactive) |
| CCCC#Cc1ccc([C@H]2[C@@H](CO)N3CCCCN(S(=O)(=O)Cc4ccccc4)C[C@H]23)cc1 | 54.7% (inactive) |
| COc1ccc(-c2cnc3c(c2)C(=O)N([C@H](C)CO)C[C@@H](C)[C@H](CN(C)Cc2ccccc2)O3)cc1 | 19.2% (inactive) and 75.6% (inactive) |
| Cc1noc(C)c1NC(=O)N(C)C[C@H]1OCCCC[C@H](C)Oc2ccc(NC(=O)Nc3ccccc3)cc2C(=O)N([C@H](C)CO)C[C@@H]1C | -11.2% (inactive) |
| CC=Cc1ccc2n(c1=O)C[C@@H]1[C@@H](CO)[C@H](C(=O)NCC3CC3)[C@H]2N1C(=O)c1ccccc1 (mixture of isomers) | 35.2% (inactive) |
| Cn1cnc(S(=O)(=O)N2C[C@H](O)COC[C@@H]3O[C@H](CC(=O)NC4CCCC4)CC[C@H]32)c1 | 5.65% (inactive) |
| C[C@H]1CN([C@@H](C)CO)S(=O)(=O)c2ccc(C#CC3CCCC3)cc2O[C@@H]1CN(C)C(=O)c1cccc(F)c1 | 115% (active) |
| O=C(C[C@H]1CC[C@H]2[C@@H](COC[C@H](O)CN2S(=O)(=O)c2cccc(Cl)c2)O1)Nc1ccccc1 | 11.3% (inactive) |
| C[C@@H]1CN([C@@H](C)CO)S(=O)(=O)c2ccc(C#Cc3ccccc3)cc2O[C@@H]1CN(C)C(=O)Nc1ccccc1 | 113% (active) |
| C[C@@H]1CN([C@@H](C)CO)C(=O)Cc2cc(NC(=O)C3CCCCC3)ccc2O[C@@H]1CN(C)Cc1ccc(C(=O)Nc2ccccc2N)cc1 | 103% (active) |
| O=C(Nc1cc(F)ccc1F)N1CCCCN2[C@H](CO)[C@@H](c3ccc(-c4cncnc4)cc3)[C@H]2C1 | 106% (active) |
| Cc1noc(C)c1NC(=O)Nc1ccc2c(c1)C(=O)N([C@H](C)CO)C[C@@H](C)[C@H](CN(C)S(=O)(=O)c1ccc(Cl)cc1)OCCCC[C@H](C)O2 | 53.3% (inactive) |
| COc1ccc(S(=O)(=O)N(C)C[C@@H]2Oc3c(NC(=O)NC(C)C)cccc3C(=O)N([C@@H](C)CO)C[C@@H]2C)cc1 | 11.6% (inactive) |
| CN1c2ccc(C3=CCCCC3)cc2[C@H]2[C@H](CCN2S(=O)(=O)c2ccccc2)[C@@H]1CO | 86.7% (inactive) |
| O=C(N[C@H]1C=C[C@@H](CC(=O)N2CCN(c3ccccc3)CC2)O[C@@H]1CO)c1ccncc1 | -7% (inactive) |

| SMILES | inhibition |
| --- | --- |
| COc1ccc(S(=O)(=O)Nc2ccc3c(c2)C(=O)N([C@H](C)CO)C[C@H](C)[C@@H](CN(C)S(C)(=O)=O)OCCCC[C@@H](C)O3)cc1 | 50.1% (inactive) |
| Cc1noc(C)c1S(=O)(=O)Nc1ccc2c(c1)C(=O)N([C@@H](C)CO)C[C@@H](C)[C@H](CN(C)C(=O)Nc1cccc3ccccc13)OCCCC[C@H](C)O2 | 72.3% (inactive) |
| C[C@@H]1CN([C@H](C)CO)C(=O)c2cc(C#Cc3ccccn3)cnc2O[C@H]1CN(C)Cc1ccccc1 | 120% (active) |
| CCC(=O)N1CCCCN2[C@H](C1)[C@@H](c1ccc(C#CCOC)cc1)[C@@H]2CO | 14% (inactive) |
| COc1ccc(NC(=O)Nc2ccc3c(c2)C(=O)N([C@@H](C)CO)C[C@H](C)[C@H](CN(C)C(=O)Nc2ccccc2)OCCCC[C@@H](C)O3)cc1 | 54% (inactive) |
| COc1ccc(C#Cc2ccc([C@H]3[C@@H](CO)N4CCCCN(C(=O)Nc5ccccc5)C[C@H]34)cc2)cc1 | 80.4% (inactive) |
| COCC(=O)Nc1ccc2c(c1)C(=O)N(C)C[C@@H](OC)[C@H](C)CN(C(=O)CC1CC1)[C@H](C)CO2 | 34.9% (inactive) |
| Cc1cccc(-c2ccc([C@H]3[C@H](CO)N4CCCCN(S(=O)(=O)c5cn(C)cn5)C[C@@H]34)cc2)c1 | 41.5% (inactive) |
| O=C(C1CCCC1)N1CCCCN2[C@@H](CO)[C@H](c3ccc(-c4cccc(F)c4)cc3)[C@@H]2C1 | 111% (active) |
| C[C@@H]1CCCCO[C@H](CN(C)C(=O)NC2CCCCC2)[C@H](C)CN([C@H](C)CO)C(=O)c2cc(NC(=O)Nc3ccc(F)cc3)ccc2O1 | 110% (active) |
| CN1CCCCN2[C@H](CO)[C@H](c3ccc(-c4ccc(F)cc4)cc3)[C@@H]2C1 | 14.5% (inactive) |
| O=C(Nc1ccc(-c2ccccc2)cc1)[C@@H]1[C@@H](CO)[C@@H]2Cn3c(cccc3=O)[C@H]1N2Cc1ccncc1 | 10.3% (inactive) |
| C[C@@H]1CCCCO[C@@H](CN(C)Cc2ccc(C(=O)O)cc2)[C@H](C)CN([C@H](C)CO)C(=O)c2cc(NS(=O)(=O)c3cccs3)ccc2O1 | -101% (inactive) |
| CN1C(=O)c2cc(NS(C)(=O)=O)ccc2OC[C@@H]2O[C@@H](CC(=O)NCc3ccc(-c4ccccc4)cc3)CC[C@H]21 | 6.8% (inactive) |
| CC(C)C#Cc1ccc([C@@H]2[C@@H](C#N)N(C(=O)C3CC3)[C@@H]2CO)cc1 | 68.6% (inactive) |
| O=C(C[C@H]1CC[C@H]2[C@@H](COC[C@H](O)CN2CCC(F)(F)F)O1)N1CCC(Cc2ccccc2)CC1 | 65.1% (inactive) |
| CNC(=O)C[C@@H]1CC[C@@H]2[C@@H](COc3ccc(NC(=O)Cc4cccs4)cc3C(=O)N2C)O1 | -40.4% (inactive) |
| C[C@H](CO)N1C[C@H](C)[C@@H](CN(C)C(=O)Nc2ccc3c(c2)OCO3)OCCCC[C@H](C)Oc2ccc(NC(=O)Nc3ccc(F)cc3)cc2C1=O | -31.4% (inactive) |
| COc1ccc(S(=O)(=O)Nc2ccc3c(c2)C(=O)N([C@H](C)CO)C[C@@H](C)[C@H](CN(C)S(=O)(=O)c2ccc(Cl)cc2)OCCCC[C@@H](C)O3)cc1 | 87% (inactive) |
| CN1C(=O)c2cc(NC(=O)c3cnccn3)ccc2OC[C@@H]2O[C@H](CC(=O)NC3CCC3)CC[C@@H]21 | 7.25% (inactive) |
| Cc1ccc(S(=O)(=O)N(C)C[C@H]2OCCCC[C@H](C)Oc3ccc(NC(=O)Cc4ccccc4)cc3C(=O)N([C@@H](C)CO)C[C@@H]2C)cc1 | 110% (active) |

| SMILES | inhibition |
| --- | --- |
| C[C@H](CO)N1C[C@H](C)[C@@H](CN(C)Cc2ccc(C(=O)O)cc2)OCCCC[C@H](C)Oc2ccc(NC(=O)c3ccccc3)cc2C1=O | 20.3% (inactive) |
| O=C(Nc1ccc(C(F)(F)F)cc1)N[C@@H]1CC[C@H](CCNC(=O)c2ccccc2F)O[C@H]1CO | -57% (inactive) |
| N#C[C@@H]1[C@@H](c2ccc(-c3ccccc3F)cc2)[C@@H](CO)N1C(=O)C1CC1 | 71.7% (inactive) |
| COc1cccc(S(=O)(=O)N[C@@H]2CC[C@H](CCNC(=O)Cc3ccncc3)O[C@@H]2CO)c1 | -52.5% (inactive) |
| O=C(c1ccc(F)cc1)N1CCCCN2[C@H](C1)[C@@H](c1ccc(C#CC3(O)CCCC3)cc1)[C@@H]2CO | 113% (active) |
| C[C@@H]1CN([C@@H](C)CO)C(=O)c2cc(C#CC3CC3)cnc2O[C@@H]1CN(C)C(=O)Cc1ccccn1 | 51.4% (inactive) |
| CCS(=O)(=O)Nc1ccc2c(c1)C(=O)N(C)[C@H]1CC[C@H](CC(=O)Nc3ccccc3)O[C@@H]1CO2 | 49.6% (inactive) |
| CNC(=O)C[C@H]1CC[C@@H]2[C@H](COc3ccc(NC(=O)Nc4cccc(F)c4)cc3C(=O)N2C)O1 | 14.8% (inactive) |
| CO[C@H](C(=O)N(C)C[C@@H]1OCc2ccccc2-c2c(n(C)c3ccccc23)C(=O)N([C@@H](C)CO)C[C@H]1C)c1ccccc1 | -13.2% (inactive) |
| O=C(c1ccccc1F)N1C[C@H]2[C@@H](c3ccccc31)[C@@H](CO)N2C(=O)c1ccc(F)cc1 | 103% (active) |
| O=C(C[C@H]1C[C@H]2c3cc(NC(=O)C4CCOCC4)ccc3O[C@H]2[C@@H](CO)O1)NCC1CC1 | -5.99% (inactive) |
| CN1C(=O)c2cc(NC(=O)c3ccno3)ccc2OC[C@H]2O[C@@H](CC(=O)NCC(F)(F)F)CC[C@@H]21 | -16.1% (inactive) |
| CN(C)C(=O)c1ccc(-c2ccc([C@H]3[C@H](CO)N4CCCCN(S(C)(=O)=O)C[C@@H]34)cc2)cc1 | 83.3% (inactive) |
| CCCNC(=O)C[C@H]1C[C@@H]2c3cc(NS(=O)(=O)c4cccc(OC)c4)ccc3O[C@@H]2[C@@H](CO)O1 | -11.6% (inactive) |
| C[C@@H]1CN([C@H](C)CO)C(=O)Cc2cc(N(C)C)ccc2O[C@H]1CN(C)S(C)(=O)=O | -46% (inactive) |
| CO[C@H]1CN(C)C(=O)c2cc(NC(=O)C3CC3)ccc2OC[C@@H](C)N(CCc2ccccc2)C[C@H]1C | 11.1% (inactive) |
| C[C@@H]1CN([C@@H](C)CO)S(=O)(=O)c2ccc(C#Cc3cccc(F)c3)cc2O[C@H]1CN(C)S(=O)(=O)c1cn(C)cn1 | 61.3% (inactive) and -15.4% (inactive) |
| CCCC#Cc1ccc2c(c1)O[C@@H](CN(C)C(=O)CC)[C@H](C)CN([C@H](C)CO)S2(=O)=O | 68.6% (inactive) |
| CC(=O)NC[C@H]1[C@H](c2ccc(C3=CCCCC3)cc2)[C@@H](CO)N1C(=O)NC(C)C | 21.7% (inactive) |
| CCC(=O)N1CCCCN2[C@H](C1)[C@@H](c1ccc(-c3ccc(F)cc3)cc1)[C@@H]2CO | 101% (active) |
| COc1cccc(C(=O)Nc2ccc3c(c2)C(=O)N(C)C[C@@H](OC)[C@@H](C)CN(C)[C@@H](C)CO3)c1 | -27.6% (inactive) |

From PubChem BioAssay AID624255 (Broad Institute, 2012)
